Reference: PubChem BioAssay AID493014 (National Center for Advancing Translational Sciences (NCATS), 2011)
The whole screen tested about 340,000 compounds, of which about 170 (0.05%) were called active. Not shown: some 26% with an inconclusive outcome. Shown is part of a subset that was picked to be rich in actives. Unmarked numbers belong to inactive results. The call rests on the fitted dose curve; in most records, active means well fitted inhibition curve with a large enough effect in the signal ratio, with a control signal flat (not every such curve was filed as active); inconclusive means small, poorly fitted or top-dose-only effect, or effect the other way, or a change in a side signal; inactive means flat fitted curve, though single readings scatter; the % refers to the signal ratio.

Test: qHTS Assay to Find Inhibitors of Chronic Active B-Cell Receptor Signaling;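 on activity change, negative = inhibition: plate controls were basal doxycycline-induced cells for no effect and cells given 10 µM MG132 for full effect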
Details: ABC-DLBCL IkBa-CBG/CBR reporter, luminescence ratio, 4 h; series mostly up to 46.1 µM; activity change, negative = inhibition: at the top concentration
Text: NIH Molecular Libraries Probe Production Network [MLPCN] NIH Chemical Genomics Center [NCGC] MLPCN Grant: 1 R03 DA031086-01A1 PI Name: Dr. R. Eric Davis NCGC Assay Overview: Diffuse large B-cell lymphoma (DLBCL) is the most common category of non-Hodgkin lymphoma, with ~20,000 new cases per year in the United States. DLBCL should be regarded as a collection of different neoplasms. Microarray gene expression analysis has defined two principal types of DLBCL, named for their similarity to normal B cell stages or activation states: a germinal center B-cell (GCB) type, and an activated B-cell (ABC) type. In ABC-DLBCL, a constitutive high-level activity of the NF-kappaB family of transcription factors has been observed (1) and NF-kappaB target genes are more highly expressed in ABC primary tumors than in GCB tumors. Functional studies have shown a constitutive high-level activity of the IkappaB (inhibitor of kappa-B) kinase (IKK) complex. […] Further analysis of DLBCL primary tumors for NF-kappaB target gene expression imply that although CARD11 is required for constitutive IKK activity in all ABC-DLBCL lines, mutations in CARD11 may be the root cause of IKK activation only in lines or tumors with such mutations. In other words, CARD11 mutations may explain NF-kappaB activation in only 10% of ABC-DLBCL cases. […] This process has been termed 'chronic active BCR signaling' (CABS). The goal of this screen is to find small-molecule inhibitors of the CABS pathway found in ABC-DLBCL lines using a cell-based assay that measures IkappaBalpa stability, which has already been extensively validated in the OCI-Ly3 line (PubChem AID:445; REF: 4). […] The assay uses green (CBG68) and red (CBR) emitting beetle luciferases [Chroma-GloTM developed by Promega Corp.] where the green luciferase is fused to IkappaBalpha and the red luciferase is present in its native state. Both luciferase genes are stably present in the TMD8 human ABC DLBCL cell line, but their expression is under the control of tetracycline-inducible promoters. Following the addition of doxycycline to induce expression of the luciferases, the green luminescence in control cultures rises only slowly because the CBG fusion partner IkappaBalpha is targeted by IKK activity for rapid degradation. In contrast, green luminescence rises rapidly in the presence of proteasome inhibitors or IKK inhibitors. The rise in red luminescence of CBR is not affected by proteasome or IKK inhibitors, and serves as normalization for cell number and nonspecific effects. Compounds were screened as a concentration-titration series that ranged from 46 uM to 3 nM.
NCGC Assay Protocol Summary: Cells were seeded in 1536-well plates at 5000 cells/4uL in IMDM medium containing 0.5% FBS, w/o phenol red, 1% penicillin/streptomycin. Then, 23 nL of compounds or DMSO were delivered to each well using a pin tool. One uL 20ng/ml doxycycline was then dispensed into white solid 1536-well plates and the plates were incubated at 37C/5% C02 in a cell incubator for 4 hrs. Then 4 uL luminescent substrate mix (in-house prepared: 150 mM Tris-Cl, pH 7.6, 3 mM MgCl2, 1% Triton X-100, 5 mM DTT, 0.2 mM CoA, 0.15 mM ATP, 5 mM D-luciferin, final concentrations) was added to each well. The plate was incubated at r.t. for 10-15 min. The plates were measured on a ViewLux plate reader for green luminescence (540/20 nm filter) and red luminescence (618/8 nm filter). The green and red luminescent signals were corrected for red and green luminescence filter overlap using previously determined filter calibration constants (determined using the procedure outlined in the Promega Technical Manual; REF 4). The %Activity was determined from the ratio of corrected green/red luminescent values. MG132 were used as control. […] Red luminescent %Activity was normalized to the difference between red luminesence in basal cells (0%Activity) and zero luminescence (-100% Activity). […]
Potency means the concentration at half of the fitted maximal effect.

| SMILES | activity change, negative = inhibition | Potency |
| --- | --- | --- |
| COc1ccc(S(=O)(=O)N2CCOCC2)cc1NC(=O)c1ccc(OCC(C)C)c(OC)c1 | -2.65% |  |
| O=C(c1ccc(N2CCOCC2)c([N+](=O)[O-])c1)N1CCN(c2ccccc2F)CC1 | 5.19% |  |
| Cc1ccc(NC(=O)c2ccc(Cl)nc2)cc1S(=O)(=O)N1CCOCC1 | 3.9% |  |
| COc1ccc(C)cc1NC(=O)c1cc(-c2ccccc2)nc2c1cnn2C(C)C | -0.898% |  |
| O=C(COc1ccc(F)cc1Br)NCC1COc2ccccc2O1 (stereo unspecified) | -20.7% |  |
| COc1cc(OC)cc(-c2c(-c3cccs3)c3cc(-c4ccc(OC)nc4)ccc3n2C)c1 | 3.8% |  |
| O=C(O)CCCn1c(=O)c2cccn2c2ccc(F)cc21 | 0.777% |  |
| CCc1ccc(C(=O)NNC(=O)C2CCN(c3ncnc4sc(C)c(C)c34)CC2)cc1 | -0.145% |  |
| CCN(CC)c1ccc(S(=O)(=O)N2CCCCC2)cc1NC(=O)C1=COCCO1 | 19.3% |  |
| CC(C)CN(C(=O)COC(=O)c1ccc(Cl)c(N)c1)c1c(N)n(Cc2ccccc2)c(=O)[nH]c1=O | 7.64% |  |
| NC(=O)c1ccccc1N(Cc1ccccc1)S(=O)(=O)c1ccccc1 | -0.649% |  |
| COc1ccc(NC(=O)CCC(=O)N2CCN(S(=O)(=O)c3ccc(C)cc3)CC2)c(OC)c1 | -0.736% |  |
| C=CC[C@H](CC(=O)OC(C)(C)C)C(=O)OC[C@H]1CCCN1C(=O)[C@H](CC=C)CC(=O)N(CCO)Cc1ccccc1 | -0.82% |  |
| O=C(CNS(=O)(=O)c1ccc2c(c1)OCCCO2)N1CCN(c2ccc(F)cc2)CC1 | -1.04% |  |
| O=C(NCCc1ccco1)c1ccc(OCc2cn3ccccc3n2)cc1 | 2.67% |  |
| CC1CCCCC12NC(=O)N(CC(=O)OCc1c(F)cccc1Cl)C2=O (stereo unspecified) | 0.901% |  |
| CCOC(=O)N1CCN(C(=O)c2ccccc2N(Cc2ccccc2)S(=O)(=O)c2ccc(OC)cc2)CC1 |  | 15.8 µM (active) |
| CN(CCc1ccccc1)C(=O)c1cccc(NC(=O)Cc2ccc([N+](=O)[O-])cc2)c1 | -0.71% |  |
| COc1cc(/C=C2\Oc3ccc(C#Cc4ccc(O)cc4)cc3C2=O)cc(OC)c1 | 1.17% |  |
| CCOC(=O)N1CCN(S(=O)(=O)c2ccc(OC)cc2)CC1 | -1.49% |  |
| COc1ccc(OCCCC(=O)Nc2cccc(S(=O)(=O)N3CCCCCC3)c2)cc1 | -11.7% |  |

| SMILES | activity change, negative = inhibition | Potency |
| --- | --- | --- |
| CCCOc1ccccc1C1CC(=O)Nc2cc3c(cc21)OCO3 (stereo unspecified) |  | 23.1 µM (active) |
| O=C(OCC(=O)N1CCCCCC1)c1ccc(Cl)nc1 | 3.23% |  |
| COc1cc(C#Cc2ccc3cc(CCCO)oc(=O)c3c2)cc(OC)c1 |  | 14.6 µM (active) |
| CC(C)CC1NC(=O)c2cc(Cl)ccc2-n2c1nc1ccccc1c2=O (stereo unspecified) | 1.81% |  |
| COC(=O)c1ccc(/C=C/c2c(-c3ccc(OC)cc3)sc3ccccc23)cc1 | -0.0266% |  |
| Cc1ccnc(N2C(=O)c3ccc([N+](=O)[O-])cc3C2=O)c1 | 2.03% |  |
| Cc1ccc2c(CN3CCN(S(=O)(=O)c4ccccc4C(F)(F)F)CC3)cc(=O)oc2c1 | -0.0569% |  |
| CCCCNc1c(-c2ccc(OC)c(Sc3ccc(OC)cc3)c2)nc2ccc(Cl)cn12 | 3.06% |  |
| CN(CC(=O)NC1CCN(Cc2ccccc2)CC1)S(=O)(=O)c1ccc(Cl)s1 | 3.04% |  |
| Cc1cccc(C)c1Nc1nnc(SCC(=O)NCCCN2CCCC2=O)s1 | 0.388% |  |
| COc1ccc(-c2sc3ccccc3c2-c2ccc(OCCN3CCOCC3)cc2)cc1 | 3.76% |  |
| Cc1ccc2nc(NC(=O)CSc3nc(=O)n(CCCN(C)C)c4c3CCC4)sc2c1 | -4.3% |  |
| COc1ccccc1CNC(=O)c1ccc(Cl)c(S(=O)(=O)N2CCCC2)c1 | 1.79% |  |
| Cc1c(C(=O)Nc2cccc(S(=O)(=O)N3CCOCC3)c2)oc2ccccc12 | 0.517% |  |
| CSc1ccccc1NC(=O)c1cnc2sc(C)cn2c1=O | 5.7% |  |
| COc1cccc(CNC(=O)COc2cc(O)c3c(c2)OC(C)(C)CC3=O)c1 | -1.68% |  |
| Brc1ccc(CN2CC[C@H]3C=CCc4cccc(c43)C2)cc1 | 1.81% |  |
| CC1CCc2sc(C(=O)NCC(c3ccco3)N3CCCCC3)cc2C1 (stereo unspecified) | 9.66% |  |
| CC(NC(=S)Nc1ccc(OC(F)F)cc1)c1ccc(F)cc1 (stereo unspecified) | -0.112% |  |
| O=C(OCc1cc(=O)n2ccsc2n1)C1(c2ccc(Cl)cc2)CC1 | -0.535% |  |
| O=C1Nc2ccccc2/C1=C/c1ccnc2ccccc12 | -9.05% |  |

| SMILES | activity change, negative = inhibition | Potency |
| --- | --- | --- |
| Cc1ccc(NC(=O)CN(C)C(=O)c2cccc(S(=O)(=O)N3CCCC3)c2)cc1 | 4.91% |  |
| Cc1ccc(C)c(OCCC(=O)Nc2cccc(S(=O)(=O)N3CCCC3)c2)c1 | 6.06% |  |
| CN(C)C(=O)CCc1ccc2c3c([nH]c2c1)[C@]1(CCC2CCCC2)[C@@H](C(=O)N2CCOCC2)C[C@H](CC(=O)NCc2ccco2)C(=O)N1CC3 | -1.11% |  |
| COc1ccccc1-c1oc2ccccc2c1C#CCCCCO | -1.28% |  |
| COc1ccc(NC(=O)c2sc(N)nc2-c2ccccc2)cc1 |  | 12.6 µM (active) |
| CN(CC(=O)Nc1ccc(OC(F)F)cc1)S(=O)(=O)/C=C/c1ccccc1 | 1.8% |  |
| COc1ccc(C)cc1NC(=O)CN1c2cccc3cccc(c23)S1(=O)=O | -10.2% |  |
| COc1ccc2sc(-c3ccccc3OC)c(-c3ccc(OCCN4CCCC4)cc3)c2c1 | -1.61% |  |
| COc1ccc(S(=O)(=O)N2CCCCCC2)cc1C(=O)N(C)Cc1cccc(OC)c1OC | 2.39% |  |
| CCOc1ccc(S(=O)(=O)Nc2ccc(C(=O)NCCCN3CCCC3=O)cc2)cc1 | 1.73% |  |
| C[C@H](OC(=O)n1ccnc1)[C@@H]1O[C@@]2(C)CCC[C@@H]1O2 | 4.3% |  |
| O=C(Cc1ccc(S(=O)(=O)N2CCOCC2)s1)N1CCN(c2ccc(C(F)(F)F)cc2[N+](=O)[O-])CC1 | 9.72% |  |
| CC(C(=O)Nc1ccc(S(=O)(=O)N2CCCC2)cc1)N(C)Cc1ccc(F)cc1 (stereo unspecified) | -1.3% |  |
| C/C=C/c1ccc(OCC(=O)NNC(=O)CN(C)S(=O)(=O)c2ccc(C)cc2)c(OC)c1 | 0.21% |  |
| Cc1ccc(C(=O)CN2C(=O)NC3(CCc4ccccc43)C2=O)c(C)c1 (stereo unspecified) | 3.73% |  |
| C/C(=N\NC(=S)NC(C)C)c1ccc(C(C)(C)C)cc1 | -7.38% |  |
| Cc1ccccc1-c1cc(C(=O)NCc2cccs2)n(CC2CC(c3cccnc3)=NO2)n1 (stereo unspecified) | -0.377% |  |
| COc1ccccc1S(=O)(=O)NCc1ccc(C(=O)N(C)Cc2ccc(F)cc2)cc1 | 1.52% |  |
| Cc1onc(-c2c(F)cccc2Cl)c1C(=O)OCC(=O)N1C(C)CCCC1C (stereo unspecified) | 3.11% |  |
